MARV entry inh – Marburg virus entry inhibition; Marburg virus pseudotyped entry inhibition, cell reporter; Potency, µM (titrated, usually from 37.8 µM), actives largely listed as inhibitors; 300,000 tested, 1.8% active; AID 540276; calls by dose curve; tested in HEK293 cells
CHX counter – counter-screen for Shiga toxin inhibitors: cycloheximide protein synthesis inhibition; cell reporter, cycloheximide protein synthesis inhibition counterscreen; max response, %; 300,000 tested, 12% active; AID 2314; in the data active = max response mostly above about 13%, no sharp cut-off; inactive = mostly below about 14%; note: read at 38.3 µM for the half of the compounds with a filed dose
Lassa entry inh – inhibitors of Lassa virus binding or cell entry. Lassa virus pseudotype entry inhibition, cell reporter. Potency, µM (series often up to 37.9 µM), usual class: inhibitors. 300,000 tested, 1.2% active; calls by dose curve; tested in HEK293 cells; note: nearly all actives have a fitted effect of over 50% in size
Shiga inhibitor – blocks Shiga toxin action in Vero cells | Vero cells, Shiga toxin protein synthesis inhibition reporter | inhibition, % at 38.7 µM | 290,000 tested, 9.2% active | AID 2315; in the data active = inhibition mostly above about 28%, no sharp cut-off; inactive = mostly below about 43%
A number is an active result. Rows were chosen to be rich in hits. Some 12% of all compounds tested hit in one or more screens of this group.

Screening CCCOc1cc(C)c(S(=O)(=O)n2ccc(C)n2)cc1C returned MARV entry inh inactive, CHX counter inactive, Lassa entry inh inactive and Shiga inhibitor inactive.
CSc1ccc(N2C(=O)NC3(CCCCC3)C2=O)cc1 was read as MARV entry inh inactive, CHX counter 18, Lassa entry inh inactive and Shiga inhibitor inactive.
COc1cccc(OCc2cc(C3Nc4ccccc4C(=O)N3Cc3ccco3)ccc2OC)c1 (stereo unspecified) was read as MARV entry inh inconclusive, CHX counter inactive, Lassa entry inh 8.9µM and Shiga inhibitor inactive.
For Cc1ccc(-n2cccn2)c(CN2CCC(CO)(CCc3ccccc3)CC2)c1 the results were MARV entry inh 8.9µM, CHX counter inactive, Lassa entry inh inactive and Shiga inhibitor inactive.
For CCOCCCNC(=O)c1ccc2c(c1)OCO2 the results were MARV entry inh inactive, CHX counter 23, Lassa entry inh inactive and Shiga inhibitor 58.
`Cc1ccccc1C(=O)Nc1cccc(NC(=O)c2ccccc2[N+](=O)[O-])c1` gave CHX counter inactive and Shiga inhibitor inactive.
Screening CC(C)N(C(=S)Nc1cccnc1)c1ccccc1 returned CHX counter inactive and Shiga inhibitor inactive.
For CCOc1ccc2nc(NC(=O)CSc3nnc(-c4ccncc4)n3CC3CCCO3)sc2c1 (stereo unspecified) the results were MARV entry inh inactive, CHX counter inactive, Lassa entry inh inactive and Shiga inhibitor inactive.
For Cn1cc(/C=C(\NC(=O)c2ccccc2Cl)C(=O)NCCCn2ccnc2)c2ccccc21 the results were MARV entry inh inconclusive, CHX counter inactive, Lassa entry inh inactive and Shiga inhibitor inactive.
Screening CCOC(=O)c1csc(Nc2nc3ccc(F)cc3s2)n1 returned MARV entry inh inconclusive, CHX counter 20, Lassa entry inh inconclusive and Shiga inhibitor 23.
For CC(=O)c1ccc(Nc2ccc([N+](=O)[O-])c3nonc23)cc1 the results were CHX counter 21.
COc1ccc(N(Cc2cccs2)C(=O)COc2ccc(C(C)C)cc2)cc1 was read as MARV entry inh inactive and Lassa entry inh inactive.
For O=C1CSC(c2ccccc2)N1Cc1ccccc1 (stereo unspecified) the results were CHX counter inactive and Shiga inhibitor inactive.
CCc1nnc(NC(=O)c2nc(Cl)ccc2Cl)s1 was read as CHX counter inactive and Shiga inhibitor inactive.
Screening C/C(=N\NC(=O)c1ccc(F)cc1)c1ccccn1 returned CHX counter 62.2 and Shiga inhibitor 97.5.
For COCCN1C(=O)C2=C(C1=O)C1N(C)c3ccccc3[C@@]13C[C@@H](CO)N(C(=O)CCC(=O)OC)C3=N2 (stereo partly specified) the results were MARV entry inh inactive.
Screening Cc1ccc(C)c(N2CCN(C(=O)Cn3cnc4onc(-c5ccc(F)cc5)c4c3=O)CC2)c1 returned Lassa entry inh inactive.
`COc1cc([N+](=O)[O-])ccc1NC(=O)Cn1ccsc1=N` gave MARV entry inh inconclusive, CHX counter inactive, Lassa entry inh inactive and Shiga inhibitor inactive.
CCOC(=O)CN1C(=O)C2(CC(C)=C[C@@H](C)O2)c2c(Br)cccc21 (stereo partly specified) was read as MARV entry inh inactive and Lassa entry inh inconclusive.
`N#Cc1c(N)nc(SCc2ccccc2)c(C#N)c1-c1ccco1` gave MARV entry inh inconclusive, CHX counter 15, Lassa entry inh inactive and Shiga inhibitor inactive.
Screening CCOc1ccc(N=C(/C(C(=O)C(=O)N2CCOCC2)=C(/O)c2ccccc2)c2ccccc2)cc1 returned MARV entry inh inactive, CHX counter 47 and Shiga inhibitor 62.
`Cc1ccc(OCC(=O)Nc2ccccc2-c2ccccc2)cc1` gave MARV entry inh inconclusive, CHX counter inactive, Lassa entry inh inactive and Shiga inhibitor inactive.
For CNC(=S)NCCc1ccccc1 the results were MARV entry inh inactive, CHX counter inactive, Lassa entry inh inactive and Shiga inhibitor inactive.
`Cc1ccccc1Nc1nc(N)nc(CSc2nnnn2C)n1` gave CHX counter 48 and Shiga inhibitor 118.
CCOC(=O)c1oc2ccc(S(=O)(=O)n3nc(-c4ccc(Br)cc4)cc3N)cc2c1C was read as MARV entry inh inactive and Lassa entry inh inconclusive.
`CCCSc1ccc2nc(-c3ccccc3)cn2c1` gave MARV entry inh inconclusive, CHX counter inactive, Lassa entry inh 2.24µM and Shiga inhibitor inactive.
`CC(C)CC(C(=O)NCCc1ccccc1)N1Cc2ccccc2C1=O` (stereo unspecified) gave Lassa entry inh inactive.
Screening Cc1ccc(-c2nnc(N)o2)cc1 returned MARV entry inh inactive, CHX counter inactive, Lassa entry inh inactive and Shiga inhibitor inactive.
For COc1cccc(C(=O)Nc2cc(C(=O)NCCc3ccccc3)ccc2Cl)c1 the results were MARV entry inh inactive, CHX counter 20.5, Lassa entry inh inactive and Shiga inhibitor inactive.
CCN(Cc1ccccc1)S(=O)(=O)c1ccc(F)c(C(=O)Nc2cc(C(F)(F)F)ccc2Cl)c1 was read as Lassa entry inh inactive.
For CC(C)Sc1nc(SCC(=O)O)c2c3c(sc2n1)COC(C)(C)C3 the results were CHX counter 42.8 and Shiga inhibitor 53.8.
Screening O=[N+]([O-])c1cccc(N=Cc2ccccc2)c1 returned MARV entry inh inactive and Lassa entry inh inactive.
For O=C(NCCc1ccccn1)c1ccc2nc(Cc3ccccc3F)oc2c1 the results were MARV entry inh inconclusive, CHX counter 62.1, Lassa entry inh inconclusive and Shiga inhibitor 105.1.
For Cc1cccc(NC(=O)NCCCCc2ccccc2)c1 the results were CHX counter inactive and Shiga inhibitor 23.
For O=C(NCCN1CCOCC1)c1cc(-c2ccc(Cl)cc2Cl)on1 the results were MARV entry inh inactive, CHX counter 20.2 and Shiga inhibitor 50.2.
Cc1ccc(NC(=O)CSc2ncn[nH]2)c([N+](=O)[O-])c1 was read as MARV entry inh inactive and Lassa entry inh inactive.
`Cc1cc(C(=O)Nc2sc3c(c2C#N)CCC3)no1` gave MARV entry inh inconclusive, CHX counter 26, Lassa entry inh inactive and Shiga inhibitor 38.
`O=C(Nc1ncc(Cc2cccc(Cl)c2)s1)c1cccs1` gave MARV entry inh 10µM, CHX counter 53.5, Lassa entry inh 8.91µM and Shiga inhibitor 126.5.
Cc1c(C(=O)N/N=C/c2ccncc2)no[n+]1[O-] was read as MARV entry inh inactive, CHX counter 20.7, Lassa entry inh inactive and Shiga inhibitor inactive.
`CCOC(=O)c1[nH]c(C)c(C(=O)OCc2ccccc2F)c1C` gave MARV entry inh inconclusive, CHX counter 12, Lassa entry inh 5.6µM and Shiga inhibitor inactive.
Screening O=C(COC(=O)c1ccc(Br)o1)Nc1ccc(S(=O)(=O)N2CCCC2)cc1 returned MARV entry inh inconclusive, CHX counter inactive, Lassa entry inh inactive and Shiga inhibitor inactive.

Bioassay records (PubChem BioAssay)
